Data: PubChem BioAssay AID540359 (Broad Institute, 2011)
Entries with a potency or affinity are not part of this list. Values without a mark were called inactive. No rule for the calls is given here.

These molecules were tested against UDP-galactopyranose mutase (Mycobacterium tuberculosis (strain ATCC 25618 / H37Rv)) (UniProt P9WIQ1) (assay: Mycobacterium tuberculosis UGM enzyme inhibition, dose response confirmation, purified biochemical assay (AID 540359)). Conditions: plate reader activity; series mostly up to 50 µM; activity change, negative = inhibition: at the top concentration.
UDP-galactopyranose mutase (Mycobacterium tuberculosis (strain ATCC 25618 / H37Rv)), sequence (P9WIQ1 whole entry, looked up): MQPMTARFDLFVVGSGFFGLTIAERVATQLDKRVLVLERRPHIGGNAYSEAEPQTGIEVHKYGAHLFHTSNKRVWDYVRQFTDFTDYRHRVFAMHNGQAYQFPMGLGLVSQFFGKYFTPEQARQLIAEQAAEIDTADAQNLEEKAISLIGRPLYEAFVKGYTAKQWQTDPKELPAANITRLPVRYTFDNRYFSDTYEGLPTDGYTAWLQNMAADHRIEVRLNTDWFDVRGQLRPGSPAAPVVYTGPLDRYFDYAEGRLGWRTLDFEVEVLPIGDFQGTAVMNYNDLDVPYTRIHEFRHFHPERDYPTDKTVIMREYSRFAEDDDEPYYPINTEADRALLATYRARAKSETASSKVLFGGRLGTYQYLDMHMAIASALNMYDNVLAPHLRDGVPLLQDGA

| Compound | activity change, negative = inhibition |
| --- | --- |
| CC(=O)NC(Cc1ccccc1)C(=O)OCC(=O)c1ccccc1 (configuration not stated) | -3.54% |
| O=C1C2C3C=CC(C3)C2C(=O)N1CCN1CCN(S(=O)(=O)c2ccc3ccccc3c2)CC1 (configuration not stated) | -0.268% |
| COc1ccc(OC)c(/C=C2\Oc3cc(OCC(=O)N4CCC[C@H]4C(=O)O)ccc3C2=O)c1 | -11% |
| COc1ccc(CCn2c(=N)c(S(=O)(=O)c3ccc(C)cc3)cc3c(=O)n4ccccc4nc32)cc1 | -9.16% |
| COc1ccccc1N1CCN(C2CCCN(C(=O)CCC(=O)N(C)C)C2)CC1 (configuration not stated) | 0.112% |
| CCOC(=O)c1cnc2ccc(Cl)cc2c1NCCN(C)C | -0.284% |
| Cc1n[nH]c(=O)c2c(NC(=O)CSc3nnc(-c4ccco4)n3C)oc(C)c12 | -7.02% |
| C=CCn1ccc(=NC=C(C#N)C#N)c2ccccc21 | -3.63% |
| CCOC(=O)C1CCCN(C(=O)C2c3ccccc3Oc3ccccc32)C1 (configuration not stated) | -19.5% |
| CCOc1ccc(C(=O)NC(=S)Nc2cccnc2)cc1 | -1.97% |
| COc1ccccc1N1N=C(C(=O)c2ccccc2)C2C(=O)N(c3ccc(Br)cc3)C(=O)C21 (configuration not stated) | -10.5% |
| CCOc1cc(/C=C2\CCCc3c2nc2ccccc2c3C(=O)O)ccc1OC | -2.82% |
